Myeloid diff MLP – compounds promoting myeloid differentiation. ER-HoxA9 myeloid progenitors, lysozyme-GFP differentiation, flow cytometry. calls only at 10 µM. actives 1% (n = 360,000). AID 624256;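 active means normalized GFP-positive differentiation at or above the plate's own cutoff, the solvent-only control mean plus 3 SD; inconclusive means no clear call, values can overlap the other calls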;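 further: cells exposed to compound for four days before flow analysis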
Exocytosis inh – lytic granule exocytosis inhibition. inhibition, % at 10 µM. actives 0.66% (n = 360,000). TALL-104 LAMP-1 surface exposure, flow cytometry; cells stimulated with thapsigargin and PMA;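 active means inhibition above about 55%, limit read from the data; inconclusive means no clear call, values can overlap the other calls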
ABCB6 inh MLPCN – blocks the human ABCB6 transporter; AID 602162; Q9NP58; fluorescence ratio to DMSO, % at 10 µM; actives 0.19% (n = 360,000); K562-ABCB6 porphyrin accumulation, flow cytometry, 1 h; hits give low values;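 active means fluorescence ratio to DMSO below 75%, the collection mean minus 3 SD; inconclusive means too few cells collected in the well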;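 further: signal is porphyrin accumulated inside mitochondria; 100% equals median channel fluorescence of DMSO control wells; lower ratio means ABCB6 inhibition with less porphyrin fluorescence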
Target sequence (Q9NP58 whole entry, looked up): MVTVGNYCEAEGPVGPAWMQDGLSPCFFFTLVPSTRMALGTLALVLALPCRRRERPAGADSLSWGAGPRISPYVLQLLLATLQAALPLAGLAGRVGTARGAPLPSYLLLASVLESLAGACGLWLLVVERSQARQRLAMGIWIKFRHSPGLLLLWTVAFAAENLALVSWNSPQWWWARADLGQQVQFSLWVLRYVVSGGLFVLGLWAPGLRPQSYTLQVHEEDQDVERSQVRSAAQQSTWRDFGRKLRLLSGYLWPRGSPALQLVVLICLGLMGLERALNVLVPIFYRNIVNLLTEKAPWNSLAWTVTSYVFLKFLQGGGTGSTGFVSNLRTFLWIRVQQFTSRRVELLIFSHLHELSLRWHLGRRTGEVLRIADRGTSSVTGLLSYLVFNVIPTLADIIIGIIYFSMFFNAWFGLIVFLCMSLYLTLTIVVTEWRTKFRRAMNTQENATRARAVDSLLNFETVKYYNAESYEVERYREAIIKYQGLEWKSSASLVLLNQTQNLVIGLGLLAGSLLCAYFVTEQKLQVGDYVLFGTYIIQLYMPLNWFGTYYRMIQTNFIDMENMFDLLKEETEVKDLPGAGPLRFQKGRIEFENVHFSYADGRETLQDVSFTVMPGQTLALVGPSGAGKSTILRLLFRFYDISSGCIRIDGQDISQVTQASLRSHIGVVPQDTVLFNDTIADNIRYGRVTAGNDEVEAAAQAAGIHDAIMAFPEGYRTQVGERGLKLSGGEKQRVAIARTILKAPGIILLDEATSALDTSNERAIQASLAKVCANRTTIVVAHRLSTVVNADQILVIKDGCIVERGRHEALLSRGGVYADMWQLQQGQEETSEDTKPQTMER
Myeloid diff – myeloid differentiation induction. shares compounds with Myeloid diff MLP. ER-HoxA9 myeloid progenitors, GFP/Mac1 double-positive flow. calls only. actives 2% (n = 2,300);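 active means share of green or green-and-red cells above 9 and 9% in run 1 or 4 and 3% in run 2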
GFP autofluor – flagged as fluorescent in myeloid differentiation counter-screen | AID 651707 | ER-HoxA9 myeloid progenitors, no estrogen, GFP autofluorescence flow cytometry; vehicle wells 0%, positive control 100% | fluorescence response, % (concentration not given with the values) | actives 7.4% (n = 2,300) | shares compounds with Myeloid diff MLP;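 active means over 5% cells positive for green fluorescent reporter, or over 2% positive for both it and APC stain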;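 further: range taken on the double positive population between DMSO and positive control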
Active calls of the source: *. This is a sample that favours compounds with a hit; in the whole collection about 1.8% have one here.

Screening Fc1ccc2nc(C3CCCCN3Cc3nc(CC4CC4)no3)[nH]c2c1 (stereo unspecified) returned Myeloid diff MLP inactive, Exocytosis inh 2, ABCB6 inh MLPCN 102, Myeloid diff inactive and GFP autofluor 0.
Screening COc1ccc(-n2c(C)cc(/C=C3\SC(=S)N(Cc4ccco4)C3=O)c2C)cc1 returned Myeloid diff MLP active, Exocytosis inh -3, ABCB6 inh MLPCN 125, Myeloid diff active and GFP autofluor 3.
`COc1ccc(CCn2c(C)cc(C(=O)CN3C(=O)C(=O)N(Cc4ccco4)C3=O)c2C)cc1` gave Myeloid diff MLP active, Exocytosis inh -2, ABCB6 inh MLPCN 99, Myeloid diff inactive and GFP autofluor 0.
For O=C(Nc1ccccc1O)c1ccc(NS(=O)(=O)c2cccc3cccnc23)cc1 the results were Myeloid diff MLP inactive, Exocytosis inh -1, ABCB6 inh MLPCN 105, Myeloid diff inactive and GFP autofluor 0.
NNC(=O)c1ccc(COc2ccc3ccccc3c2)o1 was read as Myeloid diff MLP active, Exocytosis inh 12, ABCB6 inh MLPCN 92, Myeloid diff inactive and GFP autofluor 0.
Screening CC(C)Cc1ccc(C(C)C(=O)Nc2ncccn2)cc1 (stereo unspecified) returned Myeloid diff MLP inactive, Exocytosis inh -1 and ABCB6 inh MLPCN 101.
CCn1c(=O)c(=O)n(CC)c2cc(S(=O)(=O)Nc3cccc(OC)c3)ccc21 was read as Myeloid diff MLP active, Exocytosis inh -1, ABCB6 inh MLPCN 99, Myeloid diff inactive and GFP autofluor 0.
For O=C(NC1CCCCC1)N1CCNCC1 the results were Myeloid diff MLP inactive, Exocytosis inh 21 and ABCB6 inh MLPCN 105.
`COc1ccc(N(C)S(=O)(=O)c2cccc(C(=O)Nc3cccc(C(=O)NC4CC4)c3)c2)cc1` gave Myeloid diff MLP inactive, Exocytosis inh -4 and ABCB6 inh MLPCN 95.
COCCNCCCOc1ccc(C)cc1Br was read as Myeloid diff MLP inactive, Exocytosis inh 7 and ABCB6 inh MLPCN 88.
Screening COC(=O)c1ccc(C)c(NC(=O)CCCN2C(=O)CN(C)C2=O)c1 returned Myeloid diff MLP inactive, Exocytosis inh -1 and ABCB6 inh MLPCN 98.
N#Cc1c(Nc2ccccc2C(F)(F)F)s[nH]c1=O was read as Myeloid diff MLP inactive, Exocytosis inh 48 and ABCB6 inh MLPCN 107.
`Cc1cc(C(=O)COc2ccc(F)cc2Br)c(C)n1C1CC1` gave Myeloid diff MLP inactive, Exocytosis inh -4, ABCB6 inh MLPCN 96, Myeloid diff inactive and GFP autofluor 2.
COc1ccc(NC(=O)N(C)[C@H]2C[C@H]3c4[nH]c5ccc(-c6ccc(OC)cc6)cc5c4CCN3C[C@H]2[C@H](C)O)cc1 was read as Myeloid diff MLP inactive, Exocytosis inh -4 and ABCB6 inh MLPCN 101.
CCN(c1cccc(C)c1)S(=O)(=O)c1ccc(-n2cccn2)cc1 was read as Myeloid diff MLP inactive, Exocytosis inh -2 and ABCB6 inh MLPCN 98.
`COc1ccc(CCNC(=O)Nc2nnc([C@@H]3C[C@H](O)[C@@H](CO)O3)s2)cc1OC` gave Myeloid diff MLP inactive, Exocytosis inh -5 and ABCB6 inh MLPCN 97.
Screening O=C(Cc1ccccc1)N/N=C/c1ccc([N+](=O)[O-])s1 returned Myeloid diff MLP active, Exocytosis inh -1, ABCB6 inh MLPCN 118, Myeloid diff inactive and GFP autofluor 3.
COc1ccc(S(=O)(=O)Nc2ccccc2N2CCOCC2)cc1OC was read as Myeloid diff MLP inactive, Exocytosis inh 0 and ABCB6 inh MLPCN 99.
O=C(COc1ccccc1)Nc1nc2cc3c(cc2s1)OCCO3 was read as Myeloid diff MLP inactive, Exocytosis inh 0, ABCB6 inh MLPCN 100, Myeloid diff inactive and GFP autofluor 1.
For Cc1cc(NC(=O)C2CCN(S(=O)(=O)c3cccs3)CC2)no1 the results were Myeloid diff MLP inactive, Exocytosis inh -6 and ABCB6 inh MLPCN 93.
Screening Cc1ccc(S(=O)(=O)n2cc(CO)c3ccccc32)cc1 returned Myeloid diff MLP inactive, Exocytosis inh 13 and ABCB6 inh MLPCN 94.
`Cc1ccc(NS(=O)(=O)c2ccc(NC(=O)CSc3ccc(Cl)cc3)cc2)c(C)c1` gave Myeloid diff MLP inactive, Exocytosis inh 0 and ABCB6 inh MLPCN 91.
`CCC(OC(=O)c1ccco1)C(=O)NCc1ccc2c(c1)OCO2` (stereo unspecified) gave Myeloid diff MLP inactive, Exocytosis inh -9 and ABCB6 inh MLPCN 101.
Screening CC(C)[C@H](NS(=O)(=O)c1ccccc1)C(=O)OCC(=O)N1N=C(c2ccc(Cl)cc2)CC1c1ccco1 (stereo partly specified) returned Myeloid diff MLP inactive, Exocytosis inh -2, ABCB6 inh MLPCN 98, Myeloid diff inactive and GFP autofluor 0.
Screening CC(C)=CCC[C@H](C)C[C@@H]1Cc2[nH][nH]c(=O)c2[C@H](c2ccc(Cl)cc2)O1 returned Myeloid diff MLP inactive, Exocytosis inh 1 and ABCB6 inh MLPCN 96.
Screening O=C(NNC(=O)C1CC(c2cccs2)=NO1)NC1CCCCC1 (stereo unspecified) returned Myeloid diff MLP inactive, Exocytosis inh -1 and ABCB6 inh MLPCN 95.
Screening COc1ccc(C(=O)NCCCc2nc3ccccc3n2Cc2ccccc2C)cc1OC returned Myeloid diff MLP active, Exocytosis inh 14, ABCB6 inh MLPCN 98, Myeloid diff inactive and GFP autofluor 1.
`O[C@@H]1CN(Cc2cccs2)[C@@H](c2ccc(Cl)cc2)C[C@H]1n1cc(C2CC2)nn1` gave Myeloid diff MLP inactive, Exocytosis inh -3 and ABCB6 inh MLPCN 97.
`CC1(C)CC(NC(=O)c2sc3cc(Cl)ccc3c2Cl)CC(C)(C)N1` gave Myeloid diff MLP inactive, Exocytosis inh 33, ABCB6 inh MLPCN 99, Myeloid diff inactive and GFP autofluor 0.
For O=C1C(Sc2ccccc2)=C[C@@]2(O)CC[C@@H](O)[C@]1(Sc1ccccc1)[C@H]2O the results were Myeloid diff MLP inactive, Exocytosis inh 32 and ABCB6 inh MLPCN 126.
Screening CCOc1ccccc1NC(=O)C(OC(=O)c1ccc(NC(=O)CC#N)cc1)c1ccccc1 (stereo unspecified) returned Myeloid diff MLP active, Exocytosis inh -5, ABCB6 inh MLPCN 87, Myeloid diff inactive and GFP autofluor 5.3*.
Screening CC(=O)c1ccc(Oc2ccc(C(C)=O)cc2)cc1 returned Myeloid diff MLP inactive, Exocytosis inh 1 and ABCB6 inh MLPCN 95.
For NS(=O)(=O)c1ccc(CNC(=O)CCSCCC(=O)NCc2ccc(S(N)(=O)=O)cc2)cc1 the results were Myeloid diff MLP inactive, Exocytosis inh -3 and ABCB6 inh MLPCN 99.
Screening Nc1nc2ccc(Cl)cc2cc1C(=O)NCc1ccc(Oc2ccccc2)cc1 returned Myeloid diff MLP inactive, Exocytosis inh 3 and ABCB6 inh MLPCN 91.
